Source: PubChem BioAssay AID1159580 (chemical genetic matrix, 2015)
The whole screen tested about 5,500 compounds, of which about 2,000 (36%) were called active. Inconclusive results (about 18%) are left out. Rule as the data show it: active = normalized growth mostly below about 0.91 (no sharp cut-off); inconclusive = no clear call, values can overlap the other calls; inactive = mostly above about 0.92. The list shows a part of the results.

Assay: chemical genetic growth profiling, strain panel (AID 1159580);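 also: tested at 20 µM; growth read once vehicle control cultures reached saturation at 30 °C; 1 = growth at the plate median or of vehicle wells; lower values mean less growth of the strain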
Conditions: S. cerevisiae deletion strains, growth OD

Measured: normalized growth

C/C(=C\CO)CC[C@H](C)CCC[C@H](C)CCCC(C)C
active: locus YKL068W, active compounds read low 1.09 [resistant] | locus YKL085W, strain MDH1 (second series), active compounds read low 1.07 [resistant] | locus YKL085W, strain MDH1, active compounds read low 1.07 [resistant] | locus YKR001C, strain vps1, active compounds read low 1.19 [resistant] | locus YKR026C, strain gcn3, active compounds read low 1.12 [resistant] | locus YKR091W, strain srl3, active compounds read low 1.12 [resistant] | locus YLL001W, strain dnm1, active compounds read low 1.13 [resistant] | locus YLL026W, active compounds read low 1.14 [resistant] | locus YLL041C, strain sdh2, active compounds read low 1.13 [resistant] | locus YLR027C, strain aat2, active compounds read low 1.12 [resistant] | locus YLR102C, strain apc9, active compounds read low 1.11 [resistant] | locus YLR221C, strain rsa3, active compounds read low 1.15 [resistant] | locus YLR258W, strain gsy2, active compounds read low 1.14 [resistant] | locus YLR262C, strain YPT6 (second series), active compounds read low 1.17 [resistant] | locus YLR268W, strain sec22, active compounds read low 1.15 [resistant] | locus YLR330W, strain CHS5, active compounds read low 1.1 [resistant] | locus YLR370C, strain arc18, active compounds read low 1.1 [resistant] | locus YML032C, strain rad52, active compounds read low 1.15 [resistant] | locus YML120C, strain ndi1, active compounds read low 1.13 [resistant] | locus YML124C, strain tub3, active compounds read low 1.12 [resistant] | locus YMR058W, strain fet3, active compounds read low 1.13 [resistant] | locus YMR078C, strain ctf18, active compounds read low 1.15 [resistant] | locus YMR125W, strain sto1, active compounds read low 1.13 [resistant] | locus YMR129W, active compounds read low 1.14 [resistant] | locus YMR223W, strain ubp8, active compounds read low 1.13 [resistant] | locus YMR231W, strain pep5, active compounds read low 1.14 [resistant] | locus YMR263W, strain SAP30, active compounds read low 1.12 [resistant] | locus YNL071W, strain lat1, active compounds read low 1.13 [resistant] | locus YNL153C, strain GIM3, active compounds read low 1.13 [resistant] | locus YNL209W, strain ssb2, active compounds read low 1.12 [resistant] | locus YNL248C, strain rpa49, active compounds read low 1.13 [resistant] | locus YNL250W, strain rad50, active compounds read low 1.13 [resistant] | locus YNL271C, strain bni1, active compounds read low 1.12 [resistant] | locus YNL298W, strain CLA4, active compounds read low 1.14 [resistant] | locus YNL307C, strain MCK1, active compounds read low 1.14 [resistant] | locus YNR049C, strain mso1, active compounds read low 1.11 [resistant] | locus YNR052C, strain pop2, active compounds read low 1.14 [resistant] | locus YOL147C, strain pex11, active compounds read low 1.12 [resistant] | locus YOR001W, strain rrp6, active compounds read low 1.15 [resistant] | locus YOR070C, strain gyp1, active compounds read low 1.08 [resistant] | locus YOR083W, strain WHI5, active compounds read low 1.14 [resistant] | locus YOR106W, strain vam3, active compounds read low 1.15 [resistant] | locus YOR136W, strain idh2, active compounds read low 1.15 [resistant] | locus YOR144C, strain elg1, active compounds read low 1.13 [resistant] | locus YOR184W, strain ser1, active compounds read low 1.15 [resistant] | locus YOR265W, strain rbl2, active compounds read low 1.14 [resistant] | locus YOR290C, strain snf2, active compounds read low 1.13 [resistant] | locus YOR316C, strain cot1, active compounds read low 1.13 [resistant] | locus YPL078C, strain atp4, active compounds read low 1.12 [resistant] | locus YPL106C, strain sse1, active compounds read low 1.15 [resistant] | locus YPL240C, strain hsp82, active compounds read low 1.12 [resistant] | locus YPR141C, strain kar3, active compounds read low 1.12 [resistant] | locus YPR163C, strain tif3, active compounds read low 1.13 [resistant] | locus YPR167C, strain met16, active compounds read low 1.09 [resistant] | strain wtn01, active compounds read low 1.12 [resistant]
inactive: locus YJR066W, strain TOR1, active compounds read low 0.98 | locus YJR075W, strain HOC1, active compounds read low 1.12 | locus YKL009W, strain mrt4, active compounds read low 1.09 | locus YKL160W, strain elf1, active compounds read low 0.984 | locus YKL190W, strain CNB1, active compounds read low 1.05 | locus YLR039C, strain RIC1, active compounds read low 1.16 | locus YLR058C, strain SHM2, active compounds read low 1.09 | locus YLR113W, strain HOG1, active compounds read low 0.959 | locus YLR262C, strain YPT6, active compounds read low 1.16 | locus YLR320W, strain mms22, active compounds read low 0.988 | locus YLR342W, strain FKS1 (second series), active compounds read low 1.1 | locus YLR342W, strain FKS1, active compounds read low 1.09 | locus YLR357W, strain rsc2, active compounds read low 1.1 | locus YLR371W, strain rom2, active compounds read low 1.04 | locus YLR384C, strain iki3, active compounds read low 0.978 | locus YLR418C, strain cdc73, active compounds read low 1.12 | locus YML016C, strain PPZ1, active compounds read low 1.05 | locus YMR205C, strain PFK2, active compounds read low 1.08 | locus YMR307W, strain GAS1, active compounds read low 1.1 | locus YNL067W, strain RPL9B, active compounds read low 1.08 | locus YNL183C, strain NPR1, active compounds read low 0.967 | locus YNL233W, strain BNI4, active compounds read low 1.07 | locus YNL322C, strain KRE1 (second series), active compounds read low 1.08 | locus YNL322C, strain KRE1, active compounds read low 1.07 | locus YOL006C, strain TOP1, active compounds read low 1.12 | locus YOL012C, strain htz1 1.59 | locus YOR061W, strain CKA2, active compounds read low 1.1 | locus YOR069W, strain VPS5, active compounds read low 1.05 | locus YOR080W, strain dia2, active compounds read low 0.982 | locus YOR231W, strain MKK1, active compounds read low 0.984 | locus YOR270C, strain vph1, active compounds read low 1.16 | locus YPL051W, strain arl3, active compounds read low 1.05 | locus YPL055C, strain LGE1, active compounds read low 1.05 | locus YPL256C, strain CLN2, active compounds read low 0.961 | locus YPR119W, strain clb2, active compounds read low 1.06
